Holding throughout (assay): log2 ratio of Biotin-Ahx-Ub-VS probe labelling (fragment/DMSO); higher = less target engagement (more negative = stronger competition), active = hit call of the paper (q ≤ 0.05, log2 ratio ≤ -1)
What all share (conditions): compound concentration: 200 uM; treatment time: 3 h

One assay has as its target T1, USP19 (UniProt O94966).
T1 sequence (whole entry): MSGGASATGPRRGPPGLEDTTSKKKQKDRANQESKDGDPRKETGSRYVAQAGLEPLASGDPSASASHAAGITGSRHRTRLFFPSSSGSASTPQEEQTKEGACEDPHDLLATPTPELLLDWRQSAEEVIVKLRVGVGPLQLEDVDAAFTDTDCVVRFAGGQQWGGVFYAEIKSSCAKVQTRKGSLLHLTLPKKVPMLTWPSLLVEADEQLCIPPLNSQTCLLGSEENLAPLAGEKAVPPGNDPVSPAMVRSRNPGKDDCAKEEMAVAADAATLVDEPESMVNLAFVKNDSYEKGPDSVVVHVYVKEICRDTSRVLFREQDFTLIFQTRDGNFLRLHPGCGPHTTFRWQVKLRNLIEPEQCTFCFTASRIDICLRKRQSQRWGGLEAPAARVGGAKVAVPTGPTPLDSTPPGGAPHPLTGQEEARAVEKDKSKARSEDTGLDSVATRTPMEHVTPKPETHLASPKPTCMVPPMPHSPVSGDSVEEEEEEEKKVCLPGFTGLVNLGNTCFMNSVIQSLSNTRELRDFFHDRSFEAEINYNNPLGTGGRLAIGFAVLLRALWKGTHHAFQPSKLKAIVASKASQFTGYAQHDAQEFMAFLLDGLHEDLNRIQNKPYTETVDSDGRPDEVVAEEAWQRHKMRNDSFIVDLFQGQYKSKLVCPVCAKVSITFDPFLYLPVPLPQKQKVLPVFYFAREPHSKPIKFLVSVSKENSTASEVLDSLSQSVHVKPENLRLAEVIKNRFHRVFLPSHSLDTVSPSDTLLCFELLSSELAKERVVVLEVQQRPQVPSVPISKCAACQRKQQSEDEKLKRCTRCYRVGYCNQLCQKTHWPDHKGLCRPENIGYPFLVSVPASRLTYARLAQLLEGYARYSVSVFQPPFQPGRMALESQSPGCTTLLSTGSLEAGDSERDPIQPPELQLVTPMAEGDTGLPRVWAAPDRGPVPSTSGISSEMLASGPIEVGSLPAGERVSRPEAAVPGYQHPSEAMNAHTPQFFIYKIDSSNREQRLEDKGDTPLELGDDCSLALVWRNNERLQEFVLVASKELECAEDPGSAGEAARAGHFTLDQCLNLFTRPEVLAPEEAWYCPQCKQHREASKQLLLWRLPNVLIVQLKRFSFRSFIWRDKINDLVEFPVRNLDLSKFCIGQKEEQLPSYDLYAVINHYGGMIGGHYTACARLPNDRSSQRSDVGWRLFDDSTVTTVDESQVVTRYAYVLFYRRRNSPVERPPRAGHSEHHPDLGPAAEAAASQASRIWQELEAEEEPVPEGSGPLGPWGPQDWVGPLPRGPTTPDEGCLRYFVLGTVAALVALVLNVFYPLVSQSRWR
A digest of the protocol: (§1)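 Fragment (200 µM) or vehicle was incubated for 3 h with triplicate HEK293T lysate samples of 495 µg, which were then treated with Biotin-Ahx-Ub-VS at 0.5 µM final for 1 h. Labelled DUBs were enriched on NeutrAvidin, digested with LysC and trypsin, and analysed by diaPASEF LC-MS/MS. Values are average log2 fragment/vehicle ratios from an unpaired t-test on global-median-normalised Spectronaut label-free quantities, using proteins with ≥2 unique peptides.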

In a further assay the target is T2, USP22 (UniProt Q9UPT9).
T2 sequence (whole entry): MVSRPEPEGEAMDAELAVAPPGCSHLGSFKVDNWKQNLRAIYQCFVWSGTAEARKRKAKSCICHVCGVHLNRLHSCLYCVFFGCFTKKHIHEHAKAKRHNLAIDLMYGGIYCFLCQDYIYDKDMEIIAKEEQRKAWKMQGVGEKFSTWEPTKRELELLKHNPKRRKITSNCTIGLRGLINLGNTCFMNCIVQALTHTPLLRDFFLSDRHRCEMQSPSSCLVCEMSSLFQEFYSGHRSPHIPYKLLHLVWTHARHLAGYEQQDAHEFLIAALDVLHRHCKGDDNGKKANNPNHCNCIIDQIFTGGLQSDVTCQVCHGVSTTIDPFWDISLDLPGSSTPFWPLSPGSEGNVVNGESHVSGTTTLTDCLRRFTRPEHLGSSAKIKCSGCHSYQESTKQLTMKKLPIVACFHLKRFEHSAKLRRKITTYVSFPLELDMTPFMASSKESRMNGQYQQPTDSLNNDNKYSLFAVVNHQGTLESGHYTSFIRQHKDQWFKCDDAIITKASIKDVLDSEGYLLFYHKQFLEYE
In short, it runs like this: as §1

For a further assay, the target named is USP24 (UniProt Q9UPU5). In short, it runs like this:
as §1

A further assay addresses T3, USP25 (UniProt Q9UHP3).
T3 sequence (whole entry): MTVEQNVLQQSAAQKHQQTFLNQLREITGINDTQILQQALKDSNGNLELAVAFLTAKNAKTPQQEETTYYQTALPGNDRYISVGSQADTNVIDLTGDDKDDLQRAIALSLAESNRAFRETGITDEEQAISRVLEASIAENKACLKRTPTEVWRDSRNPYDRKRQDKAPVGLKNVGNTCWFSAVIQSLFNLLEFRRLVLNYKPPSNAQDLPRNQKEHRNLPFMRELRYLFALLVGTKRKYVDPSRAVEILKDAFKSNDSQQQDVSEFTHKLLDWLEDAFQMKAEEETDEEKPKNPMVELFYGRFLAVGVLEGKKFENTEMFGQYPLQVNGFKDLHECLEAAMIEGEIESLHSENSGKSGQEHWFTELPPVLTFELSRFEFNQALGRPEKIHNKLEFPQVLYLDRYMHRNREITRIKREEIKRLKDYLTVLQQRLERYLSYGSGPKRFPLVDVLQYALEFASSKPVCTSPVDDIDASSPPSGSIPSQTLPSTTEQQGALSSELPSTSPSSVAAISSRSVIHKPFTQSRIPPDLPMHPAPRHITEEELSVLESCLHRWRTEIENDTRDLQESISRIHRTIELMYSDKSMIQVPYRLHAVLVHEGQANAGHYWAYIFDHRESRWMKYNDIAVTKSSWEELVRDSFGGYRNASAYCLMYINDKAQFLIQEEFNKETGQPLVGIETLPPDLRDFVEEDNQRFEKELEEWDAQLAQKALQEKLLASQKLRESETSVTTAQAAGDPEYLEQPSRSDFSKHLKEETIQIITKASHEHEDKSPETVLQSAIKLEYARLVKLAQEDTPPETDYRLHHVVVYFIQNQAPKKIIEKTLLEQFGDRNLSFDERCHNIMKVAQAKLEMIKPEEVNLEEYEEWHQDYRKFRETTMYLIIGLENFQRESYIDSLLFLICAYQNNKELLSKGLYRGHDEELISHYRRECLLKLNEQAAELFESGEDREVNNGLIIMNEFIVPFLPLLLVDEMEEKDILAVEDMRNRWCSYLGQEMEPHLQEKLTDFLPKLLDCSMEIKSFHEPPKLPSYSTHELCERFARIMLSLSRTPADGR
A digest of the protocol: as §1

The target of another assay is T4, USP28 (UniProt Q96RU2).
T4 sequence (whole entry): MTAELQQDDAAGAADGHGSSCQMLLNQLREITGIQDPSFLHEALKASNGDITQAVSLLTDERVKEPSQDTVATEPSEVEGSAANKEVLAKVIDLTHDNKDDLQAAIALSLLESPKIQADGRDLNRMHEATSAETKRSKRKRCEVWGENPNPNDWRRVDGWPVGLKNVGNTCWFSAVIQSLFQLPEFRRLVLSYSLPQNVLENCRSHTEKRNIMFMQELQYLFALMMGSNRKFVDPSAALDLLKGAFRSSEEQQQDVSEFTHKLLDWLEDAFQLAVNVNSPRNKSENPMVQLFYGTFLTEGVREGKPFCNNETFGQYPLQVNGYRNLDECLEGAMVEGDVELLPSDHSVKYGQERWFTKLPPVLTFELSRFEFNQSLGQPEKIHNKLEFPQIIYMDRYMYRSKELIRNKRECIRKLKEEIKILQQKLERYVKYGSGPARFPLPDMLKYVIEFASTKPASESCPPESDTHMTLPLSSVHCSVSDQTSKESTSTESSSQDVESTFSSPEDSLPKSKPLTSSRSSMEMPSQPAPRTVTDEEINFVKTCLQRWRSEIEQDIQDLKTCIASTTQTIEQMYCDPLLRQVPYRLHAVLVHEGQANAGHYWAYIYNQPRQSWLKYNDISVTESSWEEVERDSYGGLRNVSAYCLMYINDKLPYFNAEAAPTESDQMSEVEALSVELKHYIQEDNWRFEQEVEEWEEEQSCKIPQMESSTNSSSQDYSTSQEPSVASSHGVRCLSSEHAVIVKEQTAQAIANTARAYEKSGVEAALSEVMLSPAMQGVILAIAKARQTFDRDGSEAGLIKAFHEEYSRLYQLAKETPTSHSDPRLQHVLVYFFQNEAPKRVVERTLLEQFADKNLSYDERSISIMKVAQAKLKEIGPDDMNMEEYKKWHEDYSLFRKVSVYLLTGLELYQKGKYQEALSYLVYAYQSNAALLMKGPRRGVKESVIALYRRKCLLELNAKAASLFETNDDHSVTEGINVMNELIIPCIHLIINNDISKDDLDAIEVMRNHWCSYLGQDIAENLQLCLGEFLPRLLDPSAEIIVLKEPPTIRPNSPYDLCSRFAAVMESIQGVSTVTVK
A digest of the protocol:
as §1

The structures appear in SMILES notation. Unmarked numbers belong to inactive results.

USP24, sequence (Q9UPU5 whole entry): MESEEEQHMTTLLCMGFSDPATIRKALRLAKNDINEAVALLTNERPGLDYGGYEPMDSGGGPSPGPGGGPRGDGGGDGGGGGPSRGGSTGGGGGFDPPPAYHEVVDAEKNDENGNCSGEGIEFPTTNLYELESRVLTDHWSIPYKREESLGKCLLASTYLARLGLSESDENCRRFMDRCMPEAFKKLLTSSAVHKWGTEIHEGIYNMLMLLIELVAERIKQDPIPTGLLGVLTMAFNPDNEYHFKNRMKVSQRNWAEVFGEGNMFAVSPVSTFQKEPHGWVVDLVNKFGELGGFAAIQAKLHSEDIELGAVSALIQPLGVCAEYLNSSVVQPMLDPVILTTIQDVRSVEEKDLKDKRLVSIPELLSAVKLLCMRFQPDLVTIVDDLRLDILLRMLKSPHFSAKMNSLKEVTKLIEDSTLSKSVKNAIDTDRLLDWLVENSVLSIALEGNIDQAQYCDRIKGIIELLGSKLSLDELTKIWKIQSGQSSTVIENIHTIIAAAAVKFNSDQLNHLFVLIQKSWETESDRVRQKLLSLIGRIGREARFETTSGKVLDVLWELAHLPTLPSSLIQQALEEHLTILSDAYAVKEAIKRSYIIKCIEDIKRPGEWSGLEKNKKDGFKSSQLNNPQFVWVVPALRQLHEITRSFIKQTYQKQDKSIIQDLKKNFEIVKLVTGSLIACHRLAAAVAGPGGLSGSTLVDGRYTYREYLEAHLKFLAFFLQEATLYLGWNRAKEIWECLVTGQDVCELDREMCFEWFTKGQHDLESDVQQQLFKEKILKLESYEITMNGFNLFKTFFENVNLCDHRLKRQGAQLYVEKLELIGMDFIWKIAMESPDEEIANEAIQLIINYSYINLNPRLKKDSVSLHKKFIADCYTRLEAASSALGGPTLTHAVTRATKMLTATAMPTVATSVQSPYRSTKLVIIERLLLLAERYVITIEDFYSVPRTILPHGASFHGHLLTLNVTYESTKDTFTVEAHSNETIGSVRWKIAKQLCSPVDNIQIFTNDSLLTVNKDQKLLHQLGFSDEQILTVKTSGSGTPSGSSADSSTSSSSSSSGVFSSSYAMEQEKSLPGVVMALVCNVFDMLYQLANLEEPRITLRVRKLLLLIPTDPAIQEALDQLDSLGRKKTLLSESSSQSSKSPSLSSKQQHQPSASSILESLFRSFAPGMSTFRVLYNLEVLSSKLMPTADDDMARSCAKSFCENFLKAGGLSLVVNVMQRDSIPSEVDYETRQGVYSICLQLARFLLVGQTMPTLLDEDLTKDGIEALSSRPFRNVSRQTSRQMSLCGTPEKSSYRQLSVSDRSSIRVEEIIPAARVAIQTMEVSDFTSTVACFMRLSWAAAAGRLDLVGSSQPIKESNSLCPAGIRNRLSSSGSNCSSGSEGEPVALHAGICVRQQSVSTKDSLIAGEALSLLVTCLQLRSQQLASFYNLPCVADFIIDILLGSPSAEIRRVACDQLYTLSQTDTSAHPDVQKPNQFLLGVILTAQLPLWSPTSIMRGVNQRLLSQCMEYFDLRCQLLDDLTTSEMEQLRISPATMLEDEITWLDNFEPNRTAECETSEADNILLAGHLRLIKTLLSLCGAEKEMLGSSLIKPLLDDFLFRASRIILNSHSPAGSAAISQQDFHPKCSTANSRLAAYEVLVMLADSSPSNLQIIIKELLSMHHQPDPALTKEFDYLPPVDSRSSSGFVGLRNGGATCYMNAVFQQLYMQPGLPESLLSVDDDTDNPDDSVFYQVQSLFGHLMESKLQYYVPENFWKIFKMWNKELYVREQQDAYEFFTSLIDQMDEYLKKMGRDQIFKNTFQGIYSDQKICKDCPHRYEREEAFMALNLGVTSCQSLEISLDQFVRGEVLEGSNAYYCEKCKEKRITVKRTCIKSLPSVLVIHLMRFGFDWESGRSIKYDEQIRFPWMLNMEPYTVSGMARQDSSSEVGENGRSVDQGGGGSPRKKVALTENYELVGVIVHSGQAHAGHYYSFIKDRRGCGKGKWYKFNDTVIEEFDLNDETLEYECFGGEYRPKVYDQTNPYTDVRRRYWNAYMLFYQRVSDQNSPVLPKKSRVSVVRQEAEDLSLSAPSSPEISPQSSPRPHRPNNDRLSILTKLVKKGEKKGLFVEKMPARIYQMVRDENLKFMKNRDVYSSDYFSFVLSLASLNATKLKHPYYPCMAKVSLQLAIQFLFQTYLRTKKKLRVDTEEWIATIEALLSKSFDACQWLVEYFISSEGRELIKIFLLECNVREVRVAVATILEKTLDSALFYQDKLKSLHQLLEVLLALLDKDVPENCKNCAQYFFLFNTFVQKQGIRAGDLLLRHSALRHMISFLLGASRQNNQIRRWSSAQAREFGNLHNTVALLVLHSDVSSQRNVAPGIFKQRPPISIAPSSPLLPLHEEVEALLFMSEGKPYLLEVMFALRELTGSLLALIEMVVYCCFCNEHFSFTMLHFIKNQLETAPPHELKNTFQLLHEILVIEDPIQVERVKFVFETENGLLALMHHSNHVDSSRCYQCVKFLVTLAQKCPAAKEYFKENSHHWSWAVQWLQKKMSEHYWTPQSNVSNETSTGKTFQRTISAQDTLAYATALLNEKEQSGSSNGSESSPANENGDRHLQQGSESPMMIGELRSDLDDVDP

With `CN(C)C(=O)c1ccc(NC(=O)CCl)cc1`, the “log2 ratio of Biotin-Ahx-Ub-VS probe labelling” value is -0.166 in the assay with USP19; -0.0455 in the assay with USP22; -0.00912 in the assay with USP24; -1.1 (active) with USP25; -1.47 (active) with USP28.

For the origin of these results see the supplement of paper PMC11732987, “Enantioselective OTUD7B fragment discovery through chemoproteomics screening and high-throughput optimisation” (Communications Chemistry, 2025).
